ARNT TACC3 PPI = disruptors of human ARNT/TACC3 interaction; Q9Y6A5; AlphaScreen His-ARNT PAS-B/GST-TACC3 binding, luminescence; TACC3 fragment carries E629A point mutation; inhibition, % at 9.99 µM; 0.66% of 390,000 active; AID 623870;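 active means mean inhibition of replicates at least 50% and at least half of replicates each reaching 50%; inconclusive means half or more replicates reach 50% but mean below 50%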;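 further: 0% = complete ARNT plus TACC3 wells and 100% = ARNT alone without TACC3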
AI-2 QS modul = Vibrio harveyi AI-2 quorum sensing modulation; Vibrio harveyi JMH597 AI-2 luminescence/OD600 ratio, 9 h; active compounds read low; strain lacks LuxN and CqsS sensors; 0 = neutral-control median; activity change, % at 7.5 µM; 0.4% of 300,000 active; AID 2094; in the data active means activity change below about -75%, passing the limit was not always enough; inconclusive means no clear call, values can overlap the other calls;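 further: luminescence divided by OD600 gain over 9 h not by final OD600 alone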
aDG glyco act = increases alpha dystroglycan glycosylation; activation, % at 10 µM; Pro5-aDG cells, alpha-DG glycosylation AlphaScreen (IIH6); 0% Pro5, 100% B10-LARGE cell signal; 0.22% of 360,000 active;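 active means activation of at least 8% versus controls, or a plate z-score of at least 8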;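 further: Pro5 are CHO cells carrying HIG-tagged alpha-DG that lacks glycosylation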
Mot1-301 SUMO = SUMOylation pathway inhibition by Mot1-301 growth rescue. S. cerevisiae Mot1-301 growth rescue, ATP luminescence, 38.5C; percent above DMSO median, 100 means doubled. growth rescue, % at 18.8 µM. 1% of 320,000 active. AID 2716;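 active means every valid replicate shows activation above 250% relative to neutral control wells; inactive means the rest, any valid replicate at or below 250%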;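 further: OY570 slx delta 5 strain wells were the positive control but not used for scaling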
A1 inh = inhibitors of the anti-apoptotic protein A1, read as caspase activation; MEF A1-2A-BIM cells, Caspase-Glo 3/7 luminescence, 3 h; percent of clofoctol response, vehicle zero; caspase activation, % (no concentration beside the values); 0.066% of 330,000 active;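 active means over half of replicate activation scores above 10%, or exactly half above 10 with the replicate mean above 10; inconclusive means replicate mean below 10 yet half the replicates above 10; inactive means over half of replicates below 10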
* hit, by the source's call. This is a sample that favours compounds with a hit; in the whole collection about 1.8% have one here.

Results for Cn1c(=N)n(CC(=O)c2ccccc2)c2ccccc21 ?
AI-2 QS modul: 45; aDG glyco act: 2; Mot1-301 SUMO: -7; A1 inh: -7

Results for O=C(COC(=O)/C=C/c1cccc(Cl)c1Cl)Nc1ccc2[nH]c(=O)[nH]c2c1 ?
ARNT TACC3 PPI: -20; aDG glyco act: 0; Mot1-301 SUMO: 12; A1 inh: 16*

What do the screens show for `C[C@@H]1CCCCO[C@@H](CN(C)S(=O)(=O)c2cccs2)[C@H](C)CN([C@H](C)CO)C(=O)c2cc(NS(C)(=O)=O)ccc2O1`?
ARNT TACC3 PPI: 17

Results for C[C@H](NC(=O)[C@@H]1Cc2ccccc2CN1C(=O)OC(C)(C)C)C(=O)NCc1ccco1 ?
ARNT TACC3 PPI: -11; AI-2 QS modul: -4; aDG glyco act: 0; Mot1-301 SUMO: 2; A1 inh: 0

What do the screens show for `COc1ccccc1NC(=O)CCCN1C(=O)C(c2ccccc2)Oc2cccnc21` (stereo unspecified)?
ARNT TACC3 PPI: 3; AI-2 QS modul: 1; aDG glyco act: 0; Mot1-301 SUMO: -18; A1 inh: 1

Results for COC(=O)c1cc(NC(=O)c2ccc([N+](=O)[O-])cc2)c(=O)oc1C ?
ARNT TACC3 PPI: 2; AI-2 QS modul: -10; aDG glyco act: 0; Mot1-301 SUMO: 975*; A1 inh: -1

What do the screens show for `Cc1cc(/C([O-])=C(/C(=S)Nc2ccc(F)cc2)[n+]2ccccc2)c(C)n1-c1ccc(F)cc1`?
ARNT TACC3 PPI: 47*; AI-2 QS modul: 31; aDG glyco act: 0; Mot1-301 SUMO: -20; A1 inh: -1

What do the screens show for `O=C(O)c1cccc(Cn2c(Cl)c(/C=N/Nc3ccccc3)sc2=O)c1`?
ARNT TACC3 PPI: -7; AI-2 QS modul: 41; aDG glyco act: 0; Mot1-301 SUMO: 279*; A1 inh: 0

Results for CN(C)c1ccc(N=Cc2cccn2C)cc1 ?
ARNT TACC3 PPI: 60*; AI-2 QS modul: 20; aDG glyco act: 0; Mot1-301 SUMO: -13; A1 inh: 0

How did COc1cc(NC(C)CCCN)c2ncccc2c1 (stereo unspecified) do in these assays?
ARNT TACC3 PPI: 36*; AI-2 QS modul: 17; aDG glyco act: 0; Mot1-301 SUMO: 2; A1 inh: -2

How did CN1C(=O)c2cc(NC(=O)Cc3cccs3)ccc2OC[C@H]2O[C@@H](CC(=O)NCCCN3CCOCC3)CC[C@@H]21 do in these assays?
ARNT TACC3 PPI: -1

What do the screens show for `Cc1ccccc1N1CCN(S(=O)(=O)N(C)C)CC1`?
ARNT TACC3 PPI: -6; AI-2 QS modul: 29; aDG glyco act: 0; Mot1-301 SUMO: 2; A1 inh: 0

Results for O=C(O)c1cscc1Cc1cccs1 ?
aDG glyco act: 0

Results for COCc1cc(=O)[nH]c(Nc2nc3ccccc3o2)n1 ?
ARNT TACC3 PPI: 60*; AI-2 QS modul: 44; aDG glyco act: -1; Mot1-301 SUMO: -9; A1 inh: -4

Results for Cc1nc(C(F)(F)F)c(C(=O)N/N=C(\N)c2ccccn2)s1 ?
ARNT TACC3 PPI: 62*; AI-2 QS modul: 20; aDG glyco act: 1; Mot1-301 SUMO: 14; A1 inh: 0

Results for Cc1ccc(C(=O)COC(=O)c2ccc3c(c2)C(=O)N(c2cccc4ncccc24)C3=O)cc1 ?
ARNT TACC3 PPI: 5; AI-2 QS modul: 19; aDG glyco act: 0; Mot1-301 SUMO: 2; A1 inh: 6.4*

What do the screens show for `CCCCCCCCCCCCN1[C@@H](CC(=O)OC)c2cc(F)cc(F)c2S1(=O)=O`?
ARNT TACC3 PPI: -62; AI-2 QS modul: 23; aDG glyco act: 0; Mot1-301 SUMO: -2; A1 inh: -1

What do the screens show for `COc1cc(C2N=C(c3ccccc3)NO2)cc(Br)c1O` (stereo unspecified)?
ARNT TACC3 PPI: 6; AI-2 QS modul: 2; aDG glyco act: 0; Mot1-301 SUMO: -7; A1 inh: -8

What do the screens show for `COc1cc(C(=O)Oc2c(OC)cc(C(=S)N3CCOCC3)cc2OC)cc(OC)c1OC`?
ARNT TACC3 PPI: 11; AI-2 QS modul: 13; aDG glyco act: 0; Mot1-301 SUMO: 2; A1 inh: 1

Results for Cc1cc(C)n(-c2ccc(C(=O)Nc3ccc(C)c(S(=O)(=O)N(C)C)c3)cc2)n1 ?
ARNT TACC3 PPI: -6; AI-2 QS modul: 12; aDG glyco act: 1; Mot1-301 SUMO: 8; A1 inh: 0

What do the screens show for `O=C1C=C(Nc2ccccc2O)c2ccccc2C1=O`?
ARNT TACC3 PPI: 22; AI-2 QS modul: -10; aDG glyco act: 12*; Mot1-301 SUMO: -4; A1 inh: -1

What do the screens show for `CS(=O)(=O)N1CCCC(C(=O)Nc2ccc(Br)cc2F)C1` (stereo unspecified)?
ARNT TACC3 PPI: -13; AI-2 QS modul: 40; aDG glyco act: 0; Mot1-301 SUMO: 8; A1 inh: 0

How did CC(Sc1nnnn1C)C(=O)Nc1ccccc1-c1ccccc1 (stereo unspecified) do in these assays?
ARNT TACC3 PPI: -7; AI-2 QS modul: 10; aDG glyco act: 0; Mot1-301 SUMO: -19; A1 inh: 1

What do the screens show for `O=C(NCCc1cccnc1)c1cc(COc2ccc(F)cc2F)on1`?
ARNT TACC3 PPI: -7; AI-2 QS modul: -76*; aDG glyco act: 0; Mot1-301 SUMO: 18; A1 inh: -1

Results for Cc1cc(C)n(C(C[N+](=O)[O-])c2ccc(Cl)cc2)n1 (stereo unspecified) ?
ARNT TACC3 PPI: -4; AI-2 QS modul: -31; aDG glyco act: 0; Mot1-301 SUMO: 279*; A1 inh: 1

What do the screens show for `CCCC(=O)Nc1ccc(C(=O)COC(=O)C2CC2C)cc1` (stereo unspecified)?
ARNT TACC3 PPI: 21; aDG glyco act: 0; Mot1-301 SUMO: 1; A1 inh: -1

How did O=[N+]([O-])c1cc(CN2CCN(c3cccc(C(F)(F)F)c3)CC2)c2cccnc2c1O do in these assays?
AI-2 QS modul: -97*; Mot1-301 SUMO: 54; A1 inh: 0

What do the screens show for `N#CC(C#N)=C1C=CC=CN1/C(=C\c1ccco1)C(=O)c1ccc(Br)cc1`?
ARNT TACC3 PPI: -22; aDG glyco act: 0; Mot1-301 SUMO: 291*; A1 inh: 1

What do the screens show for `Cc1ccc(NS(=O)(=O)c2ccc(C(=O)N3CCN(c4ccccn4)CC3)cc2)cc1`?
ARNT TACC3 PPI: 2; AI-2 QS modul: 4; aDG glyco act: 6.3*; Mot1-301 SUMO: 34; A1 inh: -1

How did CCOc1cccc(-c2c(C(=O)N/N=C(\C)c3ccccn3)nnn2-c2nonc2N)c1 do in these assays?
ARNT TACC3 PPI: 92*; AI-2 QS modul: 36; aDG glyco act: 1; Mot1-301 SUMO: 31; A1 inh: 0

What do the screens show for `CCCn1nnnc1NCc1ccccc1OCC`?
ARNT TACC3 PPI: -3; AI-2 QS modul: -2; aDG glyco act: 0; Mot1-301 SUMO: 13; A1 inh: 0

What do the screens show for `Oc1ccc(COCc2ccccc2)c2cccnc12`?
ARNT TACC3 PPI: 80*; AI-2 QS modul: inconclusive; aDG glyco act: 0; Mot1-301 SUMO: -19; A1 inh: -2

Screens deposited in PubChem by several laboratories.
